# Tested on: XIP peptide (Xip251-270)
# Test: compounds binding XIP fragment 251-270 – biochemical, small-molecule microarray, fluorescence 635/667 nm, 0.5 µg/mL protein, primary screen (AID 1183)
# Conditions: fluorescence 635 nm, higher = more signal
row,Compound,composite z-score
1,O=C1[C@H]2[C@H]3[C@H](O)[C@H](O)CC(=NO[C@@H]4O[C@H](CO)[C@@H](O)[C@H](O)[C@H]4O)[C@H]3CC[C@H]2C(=O)N1C[C@@H]1CCCO1,0.184
2,C#CCCCON=C1C[C@@H](O)[C@@H](O)[C@@H]2[C@@H]3C(=O)N(C[C@@H]4CCCO4)C(=O)[C@@H]3CC[C@@H]12,0.384
3,CCN1C(=O)[C@H]2[C@H]3[C@H](O)[C@H](O)CC(=NOCC[C@@H]4C=C[C@H](OC(C)=O)[C@@H](COC(C)=O)O4)[C@@H]3CC[C@H]2C1=O,0.529
4,CC(=O)OC[C@H]1O[C@@H](ON=C(C)CCC(=O)OC[C@H]2O[C@H](C#Cc3ccccc3)C=C[C@@H]2Oc2ccc(C)cc2)[C@H](OC(C)=O)[C@@H](OC(C)=O)[C@@H]1OC(C)=O,0.625
5,CO[C@H]1C[C@@H]2C[C@H](O)CC(CC(=O)O[C@@H](C=CCC(C)C)C[C@@H]3CC[C@H](C)[C@@H](C1)O3)O2,0.142

# Tested on: not listed separately
# Test: blood-stage malaria parasite viability loss – strain 3D7, DAPI fluorescence, 100 nL, primary screen (AID 1184);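 also: parasites grown inside human red blood cells in medium with human serum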
# Conditions: P. falciparum 3D7 growth, 3 d, higher = more signal
row,Compound,z-score
1,CC1(C)O[C@H]2OC([C@H](O)CON3C(=O)c4ccccc4C3=O)[C@H](O)[C@H]2O1 (stereo partly drawn),0.696
2,C=CC[C@@H]1C=C[C@H](ON=C2C[C@@H](O)[C@@H](O)[C@@H]3[C@@H]4C(=O)N(CC)C(=O)[C@@H]4CC[C@@H]23)[C@@H](CO)O1,-0.689
3,O=C1C2=CC[C@H]3C(=O)N(C[C@@H]4CCCO4)C(=O)[C@H]3[C@H]2[C@H](O)[C@@H]2O[C@H]12,-0.434
4,COc1cccc([C@H]2Oc3ccc(OC)cc3C(=NOCC[C@@H]3C=C[C@H](OC(C)=O)[C@@H](COC(C)=O)O3)[C@@H]2O)c1,0.956
5,CC(C)C(=O)N[C@H]1CCCN1C(=O)C=Cc1ccccc1,-0.64
6,CC(CCC(=O)OC[C@H]1O[C@H](C#Cc2ccccc2)C=C[C@@H]1Oc1ccc(C)cc1)=NOC(C)CN1CCCc2nc(C)c(C)cc21 (stereo partly drawn),-1.9
7,O=C1[C@H]2[C@H]3[C@H](O)[C@H](O)CC(=NOC[C@@H](O)COCc4ccco4)[C@@H]3CC[C@H]2C(=O)N1Cc1ccc2c(c1)OCO2,1.15
8,C#CCCCON=C1C[C@@H](O)[C@@H](O)[C@@H]2[C@@H]3C(=O)N(CC)C(=O)[C@@H]3CC[C@H]12,-0.263
9,COc1ccc(O[C@H]2C=C[C@@H](c3ccccc3)O[C@@H]2CON=C(C)CCN2CCCc3nc(C)c(C)cc32)cc1,-1.96
10,COc1ccc(COC(=O)NN=C2C[C@@H](O)[C@@H](O)[C@@H]3[C@@H]4C(=O)N(c5cccc(Oc6ccccc6)c5)C(=O)[C@@H]4CC[C@H]23)cc1,-1.34
11,CC(CCN1CCCc2nc(C)c(C)cc21)=NOC[C@@H](O)COCc1ccco1,0.245
12,C#CCCCON=C1C[C@@H](O)[C@@H](O)[C@@H]2[C@@H]3C(=O)N(C4CCCCC4)C(=O)[C@@H]3CC[C@@H]12,0.204
13,O=C1[C@H]2[C@H]3[C@H](O)[C@H](O)CC(=NO[C@@H]4O[C@H](CO)[C@@H](O)[C@H](O)[C@H]4O)[C@@H]3CC[C@H]2C(=O)N1C[C@@H]1CCCO1,-1.49
14,CC(CCN1CCCc2nc(C)c(C)cc21)=NOC[C@@H](C)[C@H](OCc1ccccc1)C(C)C,-0.342
15,C=CCOCC1CN2[C@@H](CC[C@@H](C)[C@@H]2c2ccc(Br)cc2)C(=O)O1 (stereo partly drawn),1.72
16,CC(C)=NOC(C)CN1CCCCc2nc(C)c(C)cc21 (stereo not drawn),1.35
17,CC(=O)OC[C@H]1O[C@H](CC=NOC[C@@H](O)[C@H]2O[C@@H]3OC(C)(C)O[C@@H]3[C@H]2O)C=C[C@@H]1OC(C)=O,0.158
18,C[C@@H]1CC[C@H]2C(=O)N3[C@@H](CC[C@@H](C)[C@@H]3c3ccc(Br)cc3)C(=O)N2[C@H]1c1ccc(Br)cc1,-0.212
19,CC(C)(C)N1C(=O)[C@H]2[C@H]3[C@H](O)[C@H](O)CC(=NNC(=O)OCc4ccccc4)[C@H]3CC[C@H]2C1=O,-1.37
20,CCOC(=O)CCN1C(=O)[C@H]2[C@H]3[C@H](O)[C@H](O)CC(=NOCC=C(C)CCC=C(C)C)[C@H]3CC[C@H]2C1=O,0.241
21,CO[C@H]1COC(=O)[C@H](CCSC)NC(=O)CC=C[C@@H](C)[C@H](OC)COC(=O)[C@@H](OCc2ccccc2)C=C[C@@H]1C,-0.772
22,CC(C)[C@@H](OCc1ccccc1)[C@H](C)C=NO[C@@H](C)c1cn([C@H](CO)Cc2ccccc2)nn1,0.949
23,O=C(NCCC[N+]1=CC=NC1c1ccccc1)N1CCCc2nc(-c3ccc(Br)cc3)ccc21 (stereo not drawn),-0.449
